# Experimental data from PubChem BioAssay AID431 (Sanford-Burnham Center for Chemical Genomics, 2006).
# Hit rate of the full screen: of about 63,000 compounds, about 1,100 (1.7%) were called active. This is one part of a sample in which actives are shown more often than they occur.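 Rule for the calls: active = compounds whose percent cytotoxicity in the single-dose primary screen, scaled between solvent and toxic-drug controls, exceeds 50; inactive = the rest.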 Entries with a potency or affinity are not part of this list.
# Assay: cytotoxicity in KRAS-transformed pancreatic duct cells, primary screen, cell-based, fluorescence, HTS (AID 431);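 note: 0% = DMSO solvent wells and 100% = doxorubicin-treated wells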
# Details: HPDE-C7K KRASV12 cells, Alamar Blue viability, 48 h; at 10 µM; active compounds read high
row,SMILES,cytotoxicity
1,CSCSC1=C(C#N)C(c2ccc(Cl)cc2)C(C(C)=O)=C(C)N1 (centres undefined),-8.2% (inactive)
2,CCCc1ccc(OCC(=O)O)cc1,2.3% (inactive)
3,CCN(CC)c1ccc2cc(-c3nnc(-c4ccncc4)o3)c(=O)oc2c1,71.1% (active)
4,CC1=Nn2c(nnc2-c2ccco2)SC1,-17.8% (inactive)
5,O=C(NCc1ccco1)C(Cc1ccccc1)N1C(=O)c2ccccc2C1=O (centres undefined),-12.8% (inactive)
6,COc1cccc(C2/C(=C(\O)c3c(C)nc4c(C)cccn34)C(=O)C(=O)N2CCCN(C)C)c1OC (centres undefined),-1.4% (inactive)
7,O=S(=O)(NC1CCCC1)c1ccccc1Cl,-5.7% (inactive)
8,Cc1nn(-c2ccccc2)c2nc(N)c(C#N)c(-c3ccc(F)cc3)c12,10.8% (inactive)
9,c1ccc(CSc2nnc(-c3c[nH]c4ccccc34)o2)cc1,1.1% (inactive)
10,COc1cccc(N2C(=O)CC(N3CCC(C(N)=O)(N4CCCCC4)CC3)C2=O)c1 (centres undefined),-2.6% (inactive)
11,Cc1ccc(C2c3c(-c4ccccc4O)n[nH]c3C(=O)N2Cc2ccncc2)cc1 (centres undefined),8.5% (inactive)
12,CC(Oc1ccccc1)C(=O)N1CCCc2ccccc21 (centres undefined),-9.7% (inactive)
13,CCCCn1c(SCc2c(C)noc2C)nc2cc(S(N)(=O)=O)ccc21,39.5% (inactive)
14,CCCOC(=O)c1[nH]c2c(c1C)C(=O)CC(c1ccc(OC)c(OC)c1)C2 (centres undefined),-0.9% (inactive)
15,CCOC(=O)C1CCCN(C(=O)c2cccs2)C1 (centres undefined),2.4% (inactive)
16,COc1cc(S(=O)(=O)NCC2CCCO2)c(OC)cc1Cl (centres undefined),-5.9% (inactive)
17,CCCCOC(=O)Nc1ccccc1C(N)=O,-5.7% (inactive)
18,COc1cccc(C2CC(c3ccc(C)cc3)Nc3nc(N)nn32)c1 (centres undefined),1.4% (inactive)
19,CCc1ccc(NC(=O)C2CC=CCC2C(=O)O)cc1 (centres undefined),-3.7% (inactive)
20,COC(=O)Cn1c(CN2CCN(c3ccc(F)cc3)CC2)nc2c1c(=O)n(C)c(=O)n2C,0.6% (inactive)
21,CCn1cc(C(=O)NCCCN(C)C)c(=O)c2cc(F)c(N3CCN(C)CC3)cc21,-0.3% (inactive)
22,CCCCCCOc1ccc(C(=O)n2cnc(N)n2)cc1,82.6% (active)
23,CCN(CC)c1ccc(NC(=O)c2cccc(C)c2OC)c(C)c1,2.9% (inactive)
24,COc1cccc(C2=Nn3c(nnc3-c3ccccc3O)SC2)c1,-11.6% (inactive)

row,SMILES,cytotoxicity
1,COc1cc(NC(=O)c2ccc(COc3ccccc3Br)o2)cc(OC)c1OC,68.9% (active)
2,Cc1cc(C)n(CNc2nc(C(F)(F)F)cs2)n1,-4.6% (inactive)
3,CCCCN(C)S(=O)(=O)c1ccc(C(=O)Nc2nnc(-c3cccs3)o2)cc1,32.1% (inactive)
4,O=C(O)CCC(=O)c1ccc2c(c1)OCCO2,1.9% (inactive)
5,COc1ccccc1C1c2c(oc3ccc(Cl)cc3c2=O)C(=O)N1c1cc(C)on1 (centres undefined),-23.6% (inactive)
6,O=C(Nc1nc2c(s1)CCc1ccccc1-2)c1ccco1,5.1% (inactive)
7,CCOC(=O)c1oc2ccc(Br)cc2c1CSc1nnc(C)s1,-7.5% (inactive)
8,Cc1nn(C)c(C)c1S(=O)(=O)NC1CCCC1,-13% (inactive)
9,CCOc1ccc(OCC)c(NC(=O)CN2CCN(c3cccc(C)c3C)CC2)c1,-0.1% (inactive)
10,CS(=O)(=O)N(CC(=O)N1CCC(C(N)=O)CC1)c1ccc(Oc2ccccc2)cc1,4.5% (inactive)
11,COc1ccc(-n2nnc3c(SCC(=O)NCC4CCCO4)ncnc32)cc1 (centres undefined),2.8% (inactive)
12,CN1CCc2nc(SCC(=O)Nc3ccc(F)cc3)c(C#N)cc2C1,-5% (inactive)
13,CCn1c(=O)c(C(=O)NCCc2ccccc2)c(O)c2ccccc21,-11.5% (inactive)
14,CCOC(=O)c1ccc(NC(=O)CCc2nc(-c3ccc(Cl)cc3)no2)cc1,0.1% (inactive)
15,Cc1nc(Nc2ccncc2)c2oc3ccccc3c2n1,-14.9% (inactive)
16,Cc1ccc(Cn2c(CN3CC(C)OC(C)C3)nc3c2c(=O)n(C)c(=O)n3C)cc1 (centres undefined),-6.7% (inactive)
17,COc1ccc(N2CCN(C(=O)CN=C3NS(=O)(=O)C(c4ccc(C)cc4)=C3C)CC2)cc1,-1.4% (inactive)
18,C=CCOc1ccccc1CNn1nnnc1N,-4.5% (inactive)
19,CCOC(=O)c1[nH]c2ccc(F)cc2c1NC(=O)C(C)N1CCc2cc(OC)c(OC)cc2C1 (centres undefined),53.6% (active)
20,Cc1ccc2[nH]c3c(c2c1)CCc1cn[nH]c1-3,35.6% (inactive)
21,O=C1CC(c2cccc(Cl)c2)Cc2nc(N3CCOCC3)ncc21 (centres undefined),-18.3% (inactive)
22,O=C(OCCN(C1=NS(=O)(=O)c2ccccc21)c1ccc(Cl)cc1)c1ccco1,-16.8% (inactive)
23,CCCCn1c(SCc2ncc(-c3ccccc3)o2)nc2cc(S(N)(=O)=O)ccc21,53.1% (active)
24,Cc1cccc(NC(=O)CSc2nnc(-c3ccccc3)n2N)c1,1% (inactive)

row,SMILES,cytotoxicity
1,Cc1noc(C)c1S(=O)(=O)Nc1ccc(C(=O)N2CCN(c3ccc(Cl)cc3)CC2)cc1,-5.4% (inactive)
2,O=C(NCCCN1CCCCCC1)c1ccc2c(c1)NC(=O)C(N1CCOCC1)S2 (centres undefined),-17.2% (inactive)
3,CCSc1nnc(NC(=O)C(C)(C(F)(F)F)C(F)(F)F)s1,-1.2% (inactive)
4,COC(=O)c1c(NC(=O)c2ccc(Br)s2)sc2c1CCC2,64.4% (active)
5,CCC(C(=O)c1ccc(O)cc1)c1ccccc1 (centres undefined),18.5% (inactive)
6,COc1ccccc1C(=O)N1CCN(c2cccc(C(F)(F)F)c2)CC1,62.5% (active)
7,CCCCn1nc(NC(=O)c2cccs2)c2cc3cc(OC)ccc3nc21,23.2% (inactive)
8,Clc1ccc(OCc2nc(-c3ccccn3)n[nH]2)cc1,47.8% (inactive)
9,CCCCCN=Cc1c(C)[nH]n(-c2nc3ccccc3s2)c1=O,13.1% (inactive)
10,CCOC(=O)C1=C(N)n2c(s/c(=C\c3ccco3)c2=O)=C(C(=O)OC(C)C)C1c1ccco1 (centres undefined),0.1% (inactive)
11,CCOc1ccccc1N(CC(=O)NCc1ccc(OC)cc1)S(C)(=O)=O,-11.2% (inactive)
12,CCc1cc2c(N3CCCCC3)ncnc2s1,-10.5% (inactive)
13,CSc1nc(N)nc(SCC(=O)C23CC4CC(CC(C4)C2)C3)c1C#N,76.6% (active)
14,CN1CCN(c2ncnc3c2[nH]c2ccc(F)cc23)CC1,5.5% (inactive)
15,COc1nc(Nc2cccc(C(F)(F)F)c2)nc(OC)n1,4.6% (inactive)
16,Cc1ccc2oc(-c3ccc(NC(=O)c4ccc5c(c4)OCO5)cc3)nc2c1,85.1% (active)
17,O=C1c2ccccc2-c2ncnc3cccc1c23,-4.9% (inactive)
18,CCN(CC)C(=O)CSc1ncnc2c1nnn2-c1ccc(OC)cc1,-10.4% (inactive)
19,CC(NC(=O)Nc1nccs1)(C(F)(F)F)C(F)(F)F,-3.9% (inactive)
20,COc1ccc(CCNc2oc(COc3ccccc3F)nc2C#N)cc1,23.7% (inactive)
21,CCOc1ccc(S(=O)(=O)Nc2cc(Cl)ccc2O)cc1,64.5% (active)
22,O=C(Nc1ccc(CN2CCCCC2)cc1)c1ccc(Br)o1,-24.8% (inactive)
23,CCOC(=O)c1c(C)n(C)c2ccc(O)c(CN3CCN(C)CC3)c12,4.9% (inactive)
24,Cc1cc(Nc2ccccc2)nc(-c2ccccc2O)n1,1.4% (inactive)

row,SMILES,cytotoxicity
1,Cc1c(-c2ccccc2)nc(N)c(C#N)c1-c1ccco1,-7.4% (inactive)
2,O=C1c2oc3ccccc3c(=O)c2C(c2cccc(Br)c2)N1Cc1ccco1 (centres undefined),5.4% (inactive)
3,CSc1nnc2n(CCc3ccccc3)c(=O)c3c4c(sc3n12)CCCC4,15.3% (inactive)
4,c1ccc(Nc2ccccc2Nc2ccccn2)nc1,-10.1% (inactive)
5,COc1cc(C(=O)Nc2ccc(NC(=O)c3ccco3)nc2)cc(OC)c1OC,-3.4% (inactive)
6,CCOc1cc(C(=O)O)cc(Cl)c1OCC#N,-16.2% (inactive)
7,O=C1C(=O)N(CCOCCO)C(c2ccccn2)/C1=C(\O)c1ccccc1 (centres undefined),-29.5% (inactive)
8,C=CCn1cnc2c(c1=O)c1nc3ccccc3nc1n2-c1ccccc1,-1.9% (inactive)
9,Cc1cc(=O)[nH]c2ccccc12,-5.7% (inactive)
10,CCC(=O)Nc1ccc(NC(=O)c2c(C)nc3ccccn23)cc1,-2.5% (inactive)
11,CCCCn1c(NC(=O)c2ccc(F)cc2)c(C#N)c2nc3ccccc3nc21,87.7% (active)
12,O=C(NC1CCCCC1)C(c1ccc(F)cc1)N(Cc1ccco1)C(=O)Cn1nnc2ccccc21 (centres undefined),-8.2% (inactive)
13,N#C/C(Cn1c[n+](NC(=O)Nc2ccccc2)cn1)=N/O,-6.9% (inactive)
14,CCOC(=O)c1c(C)c(C(=O)N2CCCCCC2)c(C)n1CC,-2.8% (inactive)
15,Oc1cccc(Nc2ncnc3ccccc23)c1,4.2% (inactive)
16,CC(C)Cn1c(N)c(C(=O)NCC2CCCO2)c2nc3ccccc3nc21 (centres undefined),22.7% (inactive)
17,COc1ccc(S(=O)(=O)n2nc(OC(=O)c3c(-c4ccccc4Cl)noc3C)cc2N)cc1,51.1% (active)
18,CCC(c1nnnn1Cc1ccco1)N(CCc1ccccc1)Cc1cc2cc(C)ccc2[nH]c1=O (centres undefined),36% (inactive)
19,Cc1ccc(CN2CC34C=CC(O3)C(C(=O)NCc3ccc5c(c3)OCO5)C4C2=O)cc1 (centres undefined),-15.5% (inactive)
20,COc1ccc(N2CSC3=C(C#N)C(c4ccc(OC)c(OC)c4)CC(=O)N3C2)c(OC)c1 (centres undefined),-12% (inactive)
21,O=C(Nc1ccc2c(c1)OCCO2)C1CCN(S(=O)(=O)c2cccs2)CC1,-8.1% (inactive)
22,CC1CCCCN1S(=O)(=O)c1ccc(S(=O)(=O)N2CCN(c3ccc(F)cc3)CC2)cc1 (centres undefined),-7.9% (inactive)
